High-throughput results from PubChem.
mHTT-CaM PPI inh: mHTT-calmodulin interaction abrogation | P42858 | AlphaScreen His-mHTT/GST-CaM binding, luminescence | inhibition, % at 15 µM | 3.6% of 190,000 active | AID 1671202;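 also: 0% = both proteins with DMSO and 100% = one protein alone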
Target sequence (P42858 whole entry, looked up, stated change not applied): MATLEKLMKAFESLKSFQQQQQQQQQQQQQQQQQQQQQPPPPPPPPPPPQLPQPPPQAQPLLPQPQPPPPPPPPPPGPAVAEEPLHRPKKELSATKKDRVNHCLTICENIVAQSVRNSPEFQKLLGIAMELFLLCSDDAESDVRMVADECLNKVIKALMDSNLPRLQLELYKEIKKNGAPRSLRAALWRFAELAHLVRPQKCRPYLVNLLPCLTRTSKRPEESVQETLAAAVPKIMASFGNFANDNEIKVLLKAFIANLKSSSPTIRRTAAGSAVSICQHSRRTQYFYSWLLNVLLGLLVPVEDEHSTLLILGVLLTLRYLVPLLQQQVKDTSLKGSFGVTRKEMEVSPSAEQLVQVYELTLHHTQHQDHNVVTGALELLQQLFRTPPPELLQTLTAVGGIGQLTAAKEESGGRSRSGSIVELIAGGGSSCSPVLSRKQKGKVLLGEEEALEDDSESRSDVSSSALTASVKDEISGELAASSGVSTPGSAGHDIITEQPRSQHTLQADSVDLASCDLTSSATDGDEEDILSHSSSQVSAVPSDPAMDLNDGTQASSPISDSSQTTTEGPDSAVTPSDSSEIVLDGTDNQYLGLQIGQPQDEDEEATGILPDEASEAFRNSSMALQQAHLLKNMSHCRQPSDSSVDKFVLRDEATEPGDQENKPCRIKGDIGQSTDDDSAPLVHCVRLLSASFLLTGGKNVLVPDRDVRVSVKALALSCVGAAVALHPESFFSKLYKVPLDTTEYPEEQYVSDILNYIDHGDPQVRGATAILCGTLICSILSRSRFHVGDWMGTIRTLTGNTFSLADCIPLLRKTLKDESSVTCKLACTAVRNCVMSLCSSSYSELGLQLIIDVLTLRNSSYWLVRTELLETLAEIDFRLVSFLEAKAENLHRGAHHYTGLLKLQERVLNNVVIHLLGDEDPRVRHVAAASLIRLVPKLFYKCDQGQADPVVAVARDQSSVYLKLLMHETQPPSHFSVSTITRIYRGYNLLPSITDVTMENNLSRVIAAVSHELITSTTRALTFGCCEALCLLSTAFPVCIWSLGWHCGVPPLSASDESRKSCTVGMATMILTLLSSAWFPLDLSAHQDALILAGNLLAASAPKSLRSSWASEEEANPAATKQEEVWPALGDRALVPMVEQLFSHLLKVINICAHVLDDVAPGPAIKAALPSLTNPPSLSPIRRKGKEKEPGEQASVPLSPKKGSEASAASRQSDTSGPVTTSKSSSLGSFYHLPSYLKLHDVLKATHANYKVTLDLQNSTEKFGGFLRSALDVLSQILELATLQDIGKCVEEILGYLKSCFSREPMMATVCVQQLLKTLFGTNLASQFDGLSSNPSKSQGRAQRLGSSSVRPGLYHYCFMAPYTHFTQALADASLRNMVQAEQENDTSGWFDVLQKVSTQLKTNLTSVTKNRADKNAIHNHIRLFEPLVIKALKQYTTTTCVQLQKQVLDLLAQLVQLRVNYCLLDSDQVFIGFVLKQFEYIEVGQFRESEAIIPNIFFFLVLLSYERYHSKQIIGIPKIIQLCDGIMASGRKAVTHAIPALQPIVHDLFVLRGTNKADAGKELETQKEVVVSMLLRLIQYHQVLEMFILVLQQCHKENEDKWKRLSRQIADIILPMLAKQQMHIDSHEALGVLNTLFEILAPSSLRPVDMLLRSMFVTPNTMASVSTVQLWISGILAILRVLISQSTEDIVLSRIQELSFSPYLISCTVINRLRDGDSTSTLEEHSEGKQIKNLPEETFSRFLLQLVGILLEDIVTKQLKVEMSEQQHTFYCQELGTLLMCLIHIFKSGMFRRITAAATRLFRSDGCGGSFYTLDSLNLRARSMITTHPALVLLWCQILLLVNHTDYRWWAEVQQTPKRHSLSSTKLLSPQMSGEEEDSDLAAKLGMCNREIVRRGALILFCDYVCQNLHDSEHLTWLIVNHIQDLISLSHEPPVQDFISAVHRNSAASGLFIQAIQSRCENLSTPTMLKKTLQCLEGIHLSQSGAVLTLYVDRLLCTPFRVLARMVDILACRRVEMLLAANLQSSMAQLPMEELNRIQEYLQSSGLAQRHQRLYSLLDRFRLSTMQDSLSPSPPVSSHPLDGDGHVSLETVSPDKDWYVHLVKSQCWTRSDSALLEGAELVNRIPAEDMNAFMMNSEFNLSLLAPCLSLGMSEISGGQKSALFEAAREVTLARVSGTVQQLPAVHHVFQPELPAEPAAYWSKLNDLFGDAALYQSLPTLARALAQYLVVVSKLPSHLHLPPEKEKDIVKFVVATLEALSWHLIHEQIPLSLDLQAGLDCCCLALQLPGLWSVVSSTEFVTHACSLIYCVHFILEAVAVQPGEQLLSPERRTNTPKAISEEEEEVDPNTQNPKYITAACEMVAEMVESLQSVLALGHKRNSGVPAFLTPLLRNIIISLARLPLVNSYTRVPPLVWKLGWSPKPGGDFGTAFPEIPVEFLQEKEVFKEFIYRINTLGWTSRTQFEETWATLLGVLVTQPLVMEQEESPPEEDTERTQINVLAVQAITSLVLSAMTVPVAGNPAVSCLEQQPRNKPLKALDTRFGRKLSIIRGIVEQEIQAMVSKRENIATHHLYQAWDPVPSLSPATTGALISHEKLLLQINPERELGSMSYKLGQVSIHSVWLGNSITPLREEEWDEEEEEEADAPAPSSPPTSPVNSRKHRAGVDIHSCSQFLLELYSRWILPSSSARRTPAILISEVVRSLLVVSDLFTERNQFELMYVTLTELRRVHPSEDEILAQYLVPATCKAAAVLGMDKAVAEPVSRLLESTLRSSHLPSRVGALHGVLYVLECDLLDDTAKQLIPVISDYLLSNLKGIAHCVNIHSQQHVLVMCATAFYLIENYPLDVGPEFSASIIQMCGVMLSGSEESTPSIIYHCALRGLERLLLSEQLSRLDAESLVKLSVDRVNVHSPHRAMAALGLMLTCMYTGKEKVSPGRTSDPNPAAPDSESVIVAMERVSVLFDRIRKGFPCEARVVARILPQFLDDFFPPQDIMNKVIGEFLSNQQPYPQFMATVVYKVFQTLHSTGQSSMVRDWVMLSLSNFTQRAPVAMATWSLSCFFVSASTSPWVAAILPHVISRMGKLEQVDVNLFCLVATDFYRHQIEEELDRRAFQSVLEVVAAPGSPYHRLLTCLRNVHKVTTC
Pf apPOL block: Pf-apPOL DNA polymerase inhibition; AID 1794808; inhibition, % at 10 µM; 0.25% of 210,000 active; Recombinant Pf-apPOL, molecular beacon fluorescence, 1.5 h
Active calls of the source: *; / = no result shown; ! = not confirmed by another sample. The list is not random: actives were taken first. Their share in the collection is about 3.6%. Rule as the data show it: active = inhibition above about 50%; inactive = the rest.

SMILES | mHTT-CaM PPI inh | Pf apPOL block
N#CC1=C(S)NC(O)(c2ccccc2)C([n+]2ccc3ccccc3c2)C1c1ccc(F)cc1 (stereo not drawn) | 75* | -2
CCOc1ccc(C(Nc2ccccn2)c2ccc3ccc(C)nc3c2O)cc1OC (stereo not drawn) | 49 | 1
COc1cccc(-n2c(=O)c3sccc3n(Cc3ccccc3C)c2=O)c1 | -3 | -1
N#CCOc1nc(-c2ccccc2)cc(-c2ccco2)c1C#N | / | 0
CCN(C)c1nc(-c2cccc(F)c2)c2c(N)n(-c3cc(F)ccc3F)nc2n1 | 54* | 0
CNC(=O)N1CCCC(c2cccc(C(=O)NCc3ccc(F)cc3F)c2)C1 (stereo not drawn) | 11 | -7
Cc1ccc(CNC(=O)c2cnn3c(C)c(Cc4cccc(Br)c4)c(C)nc23)cc1 | 6 | -6
CCn1c(/C=C/c2ccccc2Cl)nc2ccccc2c1=O | -1 | -8
O=C1Nc2ccc(Cl)cc2/C1=c1\sc2n(c1=O)CN(c1cccc(Br)c1)CN=2 | 52* | -6
Cc1cc2cc(CNC(=O)c3ccccc3[N+](=O)[O-])ccc2n1C | 25 | -13
CCc1ccc(CNC(=O)C2CCN(c3ccncc3)CC2)cc1 | 0 | -3
N#CC1=C(N)Oc2n[nH]c(-c3cccc([N+](=O)[O-])c3)c2C1c1ccc(O)cc1 (stereo not drawn) | 14 | 7
COc1ccc(C2CC(c3cc(OC)ccc3OC)n3ncnc3N2)cc1 (stereo not drawn) | 17 | -8
COc1ccc(C2=NN3C(C2)c2cc(OC)ccc2OC32CCCCC2)cc1 (stereo not drawn) | 60* | -17
CC(C(=O)N1CCN(Cc2ccccc2Cl)CC1)N1C(=O)c2ccccc2C1=O (stereo not drawn) | 14 | 0
Cc1ccc(SCCN2CCN(CCc3ccccc3)CCC2=O)cc1 | 34 | -2
Cc1ccc(-c2noc(C3CCN(CC(=O)NC4CCCC4)CC3)n2)cc1 | 0 | -2
Cc1nc2cc(N=Cc3ccc(Br)cc3)ccc2n1C | 5 | 53*
CC(=O)NC(c1ccc(Cl)cc1)c1ccc2cccnc2c1O (stereo not drawn) | 100* | 0
Cc1cc(C)c(S(=O)(=O)N=C2C=CC(=O)C(Br)=C2)c(C)c1 | 53* | -4
CC(NC(=O)CCc1ccccc1)c1ccc2c(c1)OCCO2 (stereo not drawn) | -4 | -2
COc1cc(C=C2Oc3c(ccc(O)c3CN3CCCC3)C2=O)cc(OC)c1OC | 9 | -40
O=[N+]([O-])c1ccc2nc(Cl)c(Cl)nc2c1 | 30 | /
Cn1nc(C(=O)NCc2ccccc2)c2c1CCN(C(=O)c1ccccc1F)C2 | 53* | -5
CC(C)NC(=O)c1n[nH]c2c1CN(C(=O)Cc1ccccc1F)CC2 | -1 | 2
SMILES | mHTT-CaM PPI inh | Pf apPOL block
O=C1NC(=O)N(Cc2ccco2)C(=O)/C1=C/c1cn(Cc2ccccc2Cl)c2ccccc12 | 7 | -4
Nc1ccc(C(=O)Nc2ccc(-c3nc4ccc(NC(=O)c5ccc(N)cc5)cc4[nH]3)cc2)cc1 | 52* | -27
Cc1ccc(-c2csc(Nc3ccc(Oc4ccccc4)cc3)n2)cc1 | 68* | -3
COc1ccccc1C(=O)N1CCC2(CC1)NC(=O)N(Cc1ccc(Cl)cc1)C2=O | 35 | -8
O=C(Cc1nc(-c2ccccn2)n[nH]1)Nc1ccccc1 | 73* | -4
Cc1oc(C2CCN(C(=O)c3cc4ccccc4[nH]3)CC2)nc1C(=O)N(C)C | 17 | -3
Cc1ccccc1NC(=O)c1ccc(C)c(S(=O)(=O)Nc2cccc(C(=O)O)c2)c1 | -3 | -4
O=C(Nc1cccnc1)C1C(c2ccccc2)C1(Cl)Cl (stereo not drawn) | -7 | -3
Cc1ccc(Cl)c(OCC(O)Cn2c(C)nc3ccccc32)c1 (stereo not drawn) | 10 | -7
Oc1ccc(C(c2c[nH]c3ccccc23)c2c[nH]c3ccccc23)cc1O | -4 | -4
CCCNC(=O)C1CCN(c2cncnc2N2CCCCC2)CC1 | -3 | -1
COc1ccc(Oc2nc3c(c(=O)n(Cc4ccccc4)c(=O)n3C)n2C)cc1 | 18 | 65*
O=C(c1ccccc1Cl)N1CCC2(CC1)Nc1cccnc1NC2=NC1CCCC1 | 13 | -4
CCN(C)c1ccc(/C=C2/C(=O)N(c3cccc(Cl)c3)N=C2C)cc1 | 68* | -11
CC1Cc2ccccc2N1C(=O)c1ccc(Cl)cc1 (stereo not drawn) | -39 | 2
CCCCSc1nnc2c(n1)OC(/C=C/c1ccco1)Nc1ccccc1-2 (stereo not drawn) | 32 | 16
COc1ccc(SC[C@H](CC(C)C)N2CCN(CCc3ccccc3)CCC2=O)cc1 | 100* | -5
Cc1cc(F)ccc1NC(=O)Cc1nnc(-c2ccc3ncccc3c2)o1 | 2 | -3
Cc1ccc(S(=O)(=O)N2CCC(=O)N([C@H](COCc3ccc(C(F)(F)F)cc3)Cc3ccccc3)CC2)cc1 | 19 | 1
COc1ccc(C(=O)NC(Nc2ccc([N+](=O)[O-])cc2)C(Cl)(Cl)Cl)cc1 (stereo not drawn) | 48 | 2
COCCn1cc2c3c(cccc31)CN(C(=O)c1cc(F)ccc1F)CC2 | 26 | -3
Cc1c(Cl)cccc1NC(=O)N1CCC(N2CCN(Cc3ccccc3)C2=O)CC1 | 20 | -7
Cc1cc(/C=C2\NC(=O)NC2=O)c(C)n1-c1ccc(Cl)c(Cl)c1 | 100* | -3
O=C(c1cnccn1)N1CCN(c2cc(-n3cccn3)ncn2)CC1 | -10 | 0
COC(=O)c1sc2scc(C)c2c1C | / | 64*!
SMILES | mHTT-CaM PPI inh | Pf apPOL block
COc1ccc(C)cc1NS(=O)(=O)c1cccc2cccnc12 | -3 | -1
CCOc1cc(/C=C2\NC(=O)NC2=O)cc(Cl)c1OCc1ccccc1F | 68* | -2
CCCCNC(=O)C1CCCN(c2ccc(N3CCN(CC)CC3)nn2)C1 (stereo not drawn) | -2 | -8
COc1ccc(CC(=O)Nc2c3c(nn2-c2ccc(OC)cc2)CSC3)cc1 | 31 | -1
COc1cc2c(cc1OC)CN(CC(O)COCC1CC3CCC1C3)CC2 (stereo not drawn) | 5 | 0
CCOC(=O)N1CCN(S(=O)(=O)c2ccc(C(=O)Nc3cccc(C)n3)cc2)CC1 | 0 | -5
CS(=O)(=O)N(Cc1ccc(Cl)cc1)c1ccc(C(=O)Nc2ccc3c(c2)OCO3)cc1 | 8 | 89*
COc1ccc(C(=O)N2CCC(c3noc(-c4ccccc4C)n3)CC2)cc1 | -2 | 2
COc1cccc2cc(C(=O)Nc3ccc(C)cc3C)c(=O)oc12 | 1 | -5
Cc1ccccc1N(C)S(=O)(=O)c1ccc2[nH]cc(C(=O)N3CCCC3)c(=O)c2c1 | 6 | -3
COc1ccc(-n2nc3c(c2NC(=O)/C=C/c2ccccc2)CSC3)cc1 | 52* | -1
Clc1cccc(C2Oc3ccccc3C3CC(c4ccccc4)=NN32)c1Cl (stereo not drawn) | -9 | /
COc1cc(N2Cc3ccccc3C2)ccc1/C=C(\C#N)C(=O)NCc1ccco1 | 18 | -2
O=C(Nc1ccc2oc(-c3ccccc3)nc2c1)c1cccnc1Cl | 0 | 6
O=Cc1ccc(-c2ccc(S(=O)(=O)O)cc2)o1 | 76* | -8
O=C(c1ccc(Cl)cc1)N1CCCC2(CC(c3ccccc3)=CO2)C1 (stereo not drawn) | 91* | -8
CC(NC(=O)CC(C(=O)N1CCc2ccccc21)n1ccnc1)C12CC3CC(CC(C3)C1)C2 (stereo not drawn) | 59* | -4
COc1ccccc1NC(=O)c1c(NCc2cccnc2)sc2c1CCC2 | 74* | -17
CCOc1cc(-c2cc(OC)c(OC)c(OC)c2)cc(=O)c2c(C)oc(C)c12 | 37 | 2
CC1C(=O)N(Cc2cn(Cc3ccco3)nn2)CCS(=O)(=O)N1Cc1ccc(-c2ccccc2Cl)cc1 (stereo not drawn) | 77* | -3
